# Screens (PubChem)
# NADH coupling = inhibitors of PK/LDH coupling enzymes, profiling panel, artefact control, biochemical, MLSMR library. coupled PK/LDH NADH assays, four targets. IC50, µM (highest dose often 10 µM), without a hit: at the highest dose inhibition. 0.02% of 65,000 active. AID 774, 2007;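 active = single-dose screening hits from any of four coupled enzyme assays that gave an IC50 when retested across doses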;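 note: the DPM-DC format reads NADH fluorescence rather than 340 nm absorbance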
# Fluor 339 460 = intrinsic fluorescence of library compounds, ex339/em460 – biochemical, MLSMR library, data from DPM-DC assay, artefact control, profiling panel. compound autofluorescence, ex339/em460 nm, NADH buffer; hits give high values; 1 = no-compound wells, NADH background. fluorescence fold increase at 10 µM. 5.5% of 65,000 active;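 active = at 10 µM, mean starting fluorescence two-fold or more over control wells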;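 note: signal is the first read of a kinetic run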
# PMK inhibit = S. pneumoniae PMK inhibitors, primary screen, biochemical, mevalonate pathway, pilot trial included; phosphomevalonate kinase (Streptococcus pneumoniae D39); purified PMK, PK/LDH-coupled NADH absorbance 340 nm; 0.49% of 65,000 active; inhibition, % at 10 µM;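 active = top-ranked compounds by inhibition in the single 10 µM screen, taking a fixed number of the strongest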;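 note: 0% = full reaction with DMSO carrier and 100% = background rate without enzyme reaction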
# MK inhibit = S. pneumoniae MK inhibitors, primary screen, biochemical, PK/LDH-coupled NADH absorbance; mevalonate kinase [Streptococcus pneumoniae D39]; purified MK, PK/LDH-coupled NADH absorbance 340 nm; inhibition, % at 10 µM; 0.48% of 65,000 active;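 active = ranked among the strongest by inhibition in the single 10 µM screen, a fixed top-ranked set picked for dose follow-up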
# DPM-DC inhibit = S. pneumoniae DPM-DC inhibitors, primary screen, biochemical, PK/LDH-coupled NADH fluorescence; AID 556, 2006; purified DPM-DC; calls only at 10 µM; 0.49% of 65,000 active;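 active = the 320 compounds with the highest percent inhibition in the single-dose primary screen, excluding strongly autofluorescent ones, cut at about 32% in these data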;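 note: kinetic rate of NADH fluorescence loss reporting ADP formed by the decarboxylase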
# A340 absorber = compound light absorbance at 340 nm, profiling panel, artefact control, biochemical, MLSMR library, data from PS, PMK, MK assays; compound absorbance at 340 nm, fold over control; fold change at 10 µM; 65,000 tested, under 10 active;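 active = at 10 µM dose, initial 340 nm absorbance at least 2 fold that of control wells; inactive = change under 2 fold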;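 note: initial absorbance extrapolated from kinetic A340 decline of NADH oxidation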
# * = called active by the depositor; i = inactive; · = no result shown; + = active, no number. In the library only some 6.5% were active in any assay of this set; here they are far more common.
SMILES,NADH coupling,Fluor 339 460,PMK inhibit,MK inhibit,DPM-DC inhibit,A340 absorber
COCCNC(=O)c1c[nH]c2ccc(S(=O)(=O)N3CCC4(CC3)OCCO4)cc2c1=O,10%,2.1*,19,0,·,1.1
COc1ccc(-c2ccc(-c3noc(C)n3)c(OC)n2)cc1,7%,3.8*,9,5,·,1.2
O=c1cc(-c2ccccc2)[nH]c2nc3ccccc3n12,3%,2.5*,0,11,·,1
Cc1ccc(-c2noc(CCC(=O)NCCN3CCOCC3)n2)cc1,10%,0.98,14,11,i,0.97
C=CCOC(=O)Nc1c(C(=O)OC)[nH]c2ccccc12,0%,1.4,0,1,i,1.1
COc1ccc(-c2cc3nc4c(c(N5CCC6(CC5)OCCO6)n3n2)CCCC4)cc1,5%,2*,8,6,i,1
COc1cccc(CNC(=O)c2ccccc2N)c1,6%,3.9*,5,7,·,1
O=c1[nH]c2ccccc2nc1-c1cccs1,6%,4.9*,11,0,·,1.1
COc1ccc(OC)c(NC(=O)Cn2cc(C#N)c3cc(Br)ccc32)c1,7%,1.1,8,7,i,1.1
CCCOC(=O)CCc1n[nH]c(=O)[nH]c1=O,2%,1.1,2,5,i,0.98
c1csc(-c2ncc3ccccn23)c1,9%,3.4*,12,6,·,1.2
Cc1cc(/N=C/C=C2\N(C)c3ccccc3C2(C)C)n(CCC#N)n1,6%,1.1,18,0,i,1.1
Cc1ccc2nc(-c3ccc(NC(=O)c4ccco4)cc3)[nH]c2c1,3%,1.1,3,0,i,1.1
Cc1nc(SCC(=O)N2CCN(c3ccccc3)CC2)c2c(=O)n(C)c(=O)n(C)c2n1,0%,1.1,0,0,i,1.1
CC(c1ccco1)N(C(=O)CSc1ccc(Br)cc1)c1ccccn1 (centres undefined),5%,1.1,13,1,i,1
CCOC(=O)N1CCC(NC(=O)c2cc3c(-c4ccccc4F)nn(C)c3s2)CC1,13%,2*,8,11,i,1.1
CCn1cc(C(=O)O)c(=O)c2cc(F)c(N3CCNCC3)cc21,4%,2.5*,10,10,·,1
Cc1cc(C)n2cc(CSc3nc4cc(Cl)ccc4o3)nc2n1,1%,2.1*,4,0,i,1
CCOC(=O)Nc1sc2c(c1C(=O)OCC)CCC2,2%,1.1,3,2,i,1
CN(C)C=Nc1ncc2c3ccccc3n(Cc3ccccc3)c2c1C#N,3%,3*,0,5,·,1.1
CC1CCCCN1CCNC(=O)c1cnn2ccccc12 (centres undefined),7%,1.3,15,3,i,1
